Reference: PMC13541613, “GHT-SELEX demonstrates unexpectedly high intrinsic sequence specificity and complex DNA binding of many human transcription factors”

Experiments:
ZNF721 full-length = ZNF721 full-length (Homo sapiens, UniProt Q8TF20-2 1-923); test: HT-SELEX; 20 mM HEPES pH 7, 140 mM KCl, 5 mM NaCl, 1 mM K2HPO4, 2 mM MgSO4, 100 uM EGTA, ZnSO4, 0.1% Tween20; room temperature, 1 h; high values mean tight binding; conditions: protein: ivt; tags: eGFP (N-terminal); dsDNA, one strand shown
Method in brief: (§1)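 In HEPES/KCl low-stringency buffer with Tween20, a bead-immobilised tagged transcription factor (full-length or DNA-binding-domain fragment, from HEK293 lysate or cell-free extract) was incubated with a randomized 40-base DNA library for 1 h at room temperature. DNA retained after washing was heat-eluted, amplified by PCR over successive cycles and Illumina-sequenced, giving ~3 million 60 bp reads per sample. The reported binding signal, a relative k-mer count in those selected reads, rises with tighter binding.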

ZNF721 DBD2 = ZNF721 DBD2 (Homo sapiens, UniProt Q8TF20-2 395-923); test: as above; conditions: protein: ivt; tags: eGFP (N-terminal); dsDNA, one strand shown
Sequence of ZNF721 DBD2 (Q8TF20 383-911): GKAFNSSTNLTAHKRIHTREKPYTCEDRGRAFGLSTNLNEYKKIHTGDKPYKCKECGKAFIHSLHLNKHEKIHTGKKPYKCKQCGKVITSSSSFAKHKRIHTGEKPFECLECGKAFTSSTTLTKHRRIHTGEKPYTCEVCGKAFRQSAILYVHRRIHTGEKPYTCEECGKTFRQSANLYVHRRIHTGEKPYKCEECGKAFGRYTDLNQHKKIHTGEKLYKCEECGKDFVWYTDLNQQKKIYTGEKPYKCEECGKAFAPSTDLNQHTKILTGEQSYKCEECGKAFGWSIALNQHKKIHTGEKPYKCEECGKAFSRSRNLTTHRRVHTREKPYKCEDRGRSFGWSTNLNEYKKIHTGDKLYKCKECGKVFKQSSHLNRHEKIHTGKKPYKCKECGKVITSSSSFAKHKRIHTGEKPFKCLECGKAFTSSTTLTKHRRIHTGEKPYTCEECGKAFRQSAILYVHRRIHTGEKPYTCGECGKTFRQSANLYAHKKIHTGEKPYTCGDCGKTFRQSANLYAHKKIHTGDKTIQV
Method in brief: as §1

Sequence of ZNF721 full-length (Q8TF20 other isoform, or with tags, fused parts or gaps): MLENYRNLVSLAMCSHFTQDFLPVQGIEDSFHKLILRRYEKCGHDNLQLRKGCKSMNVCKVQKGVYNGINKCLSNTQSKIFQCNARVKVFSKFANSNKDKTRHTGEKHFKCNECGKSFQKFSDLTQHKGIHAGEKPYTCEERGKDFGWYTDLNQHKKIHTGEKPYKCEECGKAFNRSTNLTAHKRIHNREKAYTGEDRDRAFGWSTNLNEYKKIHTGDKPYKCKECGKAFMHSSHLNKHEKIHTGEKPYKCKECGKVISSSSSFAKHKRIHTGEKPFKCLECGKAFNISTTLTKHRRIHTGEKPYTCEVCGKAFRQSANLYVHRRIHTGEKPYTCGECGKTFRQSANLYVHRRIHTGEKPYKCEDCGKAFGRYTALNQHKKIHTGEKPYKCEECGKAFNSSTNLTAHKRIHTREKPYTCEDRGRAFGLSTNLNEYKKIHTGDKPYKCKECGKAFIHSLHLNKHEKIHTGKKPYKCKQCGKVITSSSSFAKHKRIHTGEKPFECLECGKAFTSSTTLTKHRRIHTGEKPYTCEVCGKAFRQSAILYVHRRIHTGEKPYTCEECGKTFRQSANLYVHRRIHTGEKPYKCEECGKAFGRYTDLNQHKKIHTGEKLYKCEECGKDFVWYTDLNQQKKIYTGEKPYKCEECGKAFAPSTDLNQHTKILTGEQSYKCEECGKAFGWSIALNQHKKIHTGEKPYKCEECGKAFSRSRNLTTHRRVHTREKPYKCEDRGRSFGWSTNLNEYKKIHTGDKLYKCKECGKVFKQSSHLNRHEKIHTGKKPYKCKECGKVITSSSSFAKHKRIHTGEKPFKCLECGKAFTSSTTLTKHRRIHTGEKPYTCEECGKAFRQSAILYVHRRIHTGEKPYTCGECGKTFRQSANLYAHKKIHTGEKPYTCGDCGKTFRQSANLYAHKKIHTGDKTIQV

Sequence	binding signal (ZNF721 full-length) [relative 10-mer count]	binding signal (ZNF721 DBD2) [relative 10-mer count]
ACAGCATCCC	0.114	0.088
AAACACTGCT	0.109	0.18
AAAAAACAGA	0.261	0.219
CAGCATGCCC	0.121	0.244
AAACAGAGTA	0.198	0.22
AAACAGCACT	0.14	0.201
CAAAAACAGC	0.163	0.251
AAAACAGCCC	0.152	0.156
AAAGAAACAG	0.126	0.119
CACTGTTTTC	0.15	0.248
CCGAAAACAG	0.111	0.217
AAACAGCACA	0.11	0.109
AAACACTGTT	0.135	0.266
ACAGCATGAC	0.209	0.295
GAGACACTGC	0.113	0.128
TAAAACAGCA	0.152	0.177
ACAGCGTTTC	0.253	0.448
AAAAACAGCG	0.589	0.668
AAACAGCATT	0.17	0.254

Sequence	binding signal (ZNF721 full-length) [relative 10-mer count]	binding signal (ZNF721 DBD2) [relative 10-mer count]
AAAACAGGGT	0.391	0.506
CAGGGTTTCC	0.162	0.368
CAAAAAACAG	0.386	0.495
CTGTTTTTTA	0.204	0.282
AAAACAGGGG	0.112	0.145
AGACACTGCT	0.109	0.127
ACAGTGTTGC	0.13	0.341
AAGAAAACAG	0.177	0.222
AACACTGCTT	0.388	0.495
AAAACTAGCA	0.127	0.173
ACACTGCTTG	0.107	0.138
AAAAACAGAA	0.108	0.0718
AACGCTGCTT	0.207	0.327
AGAAAACAGC	0.251	0.322
AAGCAGTGTC	0.13	0.151
CAGTGTCTCC	0.213	0.552
ACAAAGCAGT	0.146	0.174
CTGTTTTTTC	0.357	0.365
AAACAGCGTC	0.206	0.277
